For experiment [1], the system named is LEGO organoid PTCC (PTEN-/-; TP53-/-; CDKN2A-/-; CDKN2B-/-). The experiment is described as follows: bioluminescence (viable cell) signal fold change after vs before treatment, normalised to DMSO (ratio); higher = more tumour cell growth / less inhibition. The following applies: 10 µM; treatment time 6 days. As for the experimental part:
(§1)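 Luc2-labelled iPSC-derived glioblastoma-like organoids (LEGOs, genotypes PT = PTEN-/-;TP53-/-, PTCC = plus CDKN2A/B-/-, PTN = plus NF1-/-) were treated with 10 uM drug for 6 days (applied every other day) at 37 C. Bioluminescence imaging was done before treatment and 2 days after the last dose. BLI signals were normalised to the DMSO control on the same day and then to the pre-treatment signal (N=3).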

Experiment [2] deals with LEGO organoid PTN (PTEN-/-; TP53-/-; NF1-/-). The description is as above. The following applies: 10 µM; treatment time 6 days. The procedure: as §1

Molecules are shown by their SMILES.

These results are taken from the supplement of paper PMC10811239.

For the molecule `S=c1nc[nH]c2nc[nH]c12` [Mercaptopurine], the values for the bioluminescence in experiment [1] and in experiment [2] were 1.6 and 0.946, respectively.
As for `CN(C)CC(c1ccc(O)cc1)C1(O)CCCCC1` (stereo not given) [Desvenlafaxine], the bioluminescence in experiment [1] turned out to be 1.07; in experiment [2], 0.36.
Taken in the same sequence, the figures for `CCC(C)n1ncn(-c2ccc(N3CCN(c4ccc(OC[C@H]5CO[C@](Cn6cncn6)(c6ccc(Cl)cc6Cl)O5)cc4)CC3)cc2)c1=O` (stereo not given in full) [Itraconazole] were 0.596 and 1.31.
The corresponding values for `CCCN[C@H]1CCc2nc(N)sc2C1.Cl.Cl.O` [Pramipexole 2HCl Monohydrate] are 0.567 and 0.629.
The corresponding values for `Cl.CN(C)CC\C=C1\c2ccccc2C=Cc2ccccc12` [Cyclobenzaprine hydrochloride] are 1.61 and 3.73.
